Rows were chosen to be rich in hits. Some 3.3% of all compounds tested hit in one or more screens of this group.
Tau fil binding: tau filament binding | recombinant tau filaments, thioflavin S fluorescence, 15 h; filaments grown with octadecylsulfate alongside compound | Potency, µM (series often up to 57.1 µM) | 71,000 tested, 2% active | AID 596;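 note: actives lower thioflavin S fluorescence by blocking filaments or displacing dye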
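Thioflavine S fluorescence (ex 450, em 510 nm) reports filaments formed from 1 uM human tau plus 30 uM ODS over 15 h at 37 C (10 mM HEPES pH 7.4, 100 mM NaCl, 5 mM DTT); compounds displacing dye or blocking filaments lower signal.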
Pol III holo inh: DNA polymerase III holoenzyme inhibition | reconstituted DNA polymerase III holoenzyme replication, biochemical | Potency, µM (highest dose often 57.1 µM) | 71,000 tested, 0.25% active | AID 603
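Reconstituted *E. coli* holoenzyme (0.35 nM Pol III, 1 nM beta, 154 nM SSB, 2 nM primase) was preincubated with compound for 15 min at RT. Synthesis on 1.4 nM ssM13Gori ran 35 min, then was stopped with PicoGreen/EDTA and read as dsDNA fluorescence.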
ALOX15 inhib: blocks human 15-lipoxygenase activity; P16050; purified 15hLO-1, xylenol orange hydroperoxide absorbance; Potency, µM (doses to about 57.1 µM), actives largely listed as inhibitors; 74,000 tested, 1.4% active; note: nearly all actives have a fitted effect of over 55% in size
Target sequence (P16050 whole entry, looked up): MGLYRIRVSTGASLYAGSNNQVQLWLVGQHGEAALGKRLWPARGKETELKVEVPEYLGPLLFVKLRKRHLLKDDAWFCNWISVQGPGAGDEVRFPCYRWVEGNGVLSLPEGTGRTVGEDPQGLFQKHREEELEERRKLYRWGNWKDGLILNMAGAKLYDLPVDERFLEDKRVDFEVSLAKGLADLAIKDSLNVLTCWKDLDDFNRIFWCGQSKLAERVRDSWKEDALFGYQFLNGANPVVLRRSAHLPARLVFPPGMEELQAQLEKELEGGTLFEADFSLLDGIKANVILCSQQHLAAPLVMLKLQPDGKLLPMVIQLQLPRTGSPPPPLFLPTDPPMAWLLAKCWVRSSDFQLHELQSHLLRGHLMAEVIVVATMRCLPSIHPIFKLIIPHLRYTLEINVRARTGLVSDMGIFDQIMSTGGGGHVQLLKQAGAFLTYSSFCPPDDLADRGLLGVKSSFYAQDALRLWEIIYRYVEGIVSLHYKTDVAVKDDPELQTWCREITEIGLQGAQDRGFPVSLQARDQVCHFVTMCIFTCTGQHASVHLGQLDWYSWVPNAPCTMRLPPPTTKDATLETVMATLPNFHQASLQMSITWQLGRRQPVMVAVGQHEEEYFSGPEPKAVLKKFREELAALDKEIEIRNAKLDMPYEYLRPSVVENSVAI
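Hydroperoxide formed from arachidonic acid (50 uM) by purified human 15hLO-1 (40 nM) oxidizes ferrous iron, and the ferric-xylenol orange complex is read at 573 versus 405 nm. Compounds were preincubated 15 min; reaction ran 6 min at room temperature.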
TsaE inh: inhibitors of E. coli YjeE (TsaE); Potency, µM; purified YjeE enzyme, qHTS inhibition assay; P0AF67; 71,000 tested, 0.05% active
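Fluorescence polarization of a BODIPY Texas Red–ADP probe (2 uM) bound to purified YjeE (10 uM) was read after 15 min room-temperature incubation with compounds. Loss of polarization marks inhibitors; ADP serves as titrated control.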
Hsp90 Hop PPI: changes Hsp90-Hop TPR2A binding signal, up or down. AlphaScreen TPR2A-His6 binding biotin-Hsp90 C-terminal peptide. Potency, µM (highest dose often 57 µM). 71,000 tested, 0.44% active. AID 595; active = well fitted curve in either direction with a large enough effect; inconclusive = small, poorly fitted or top-dose-only effect, or another doubt
Large screens that a line does not name were inactive. Unless noted, calls come from the whole dose curve; as a rule, active = well fitted curve in the direction sought with a large enough effect; inconclusive = small, poorly fitted or top-dose-only effect, or another doubt; inactive = no such curve, though single readings can be large; an effect the other way counts as inactive or inconclusive.

CCSc1nnc(-c2ccc(Cl)cc2Cl)o1	ALOX15 inhib 3.2µM
CC(C)c1ccc(/C(C(=O)O)=C(\O)C(=O)O)cc1	none
Cc1ccc(-c2nc3nc4ccccc4nc3n2Cc2ccco2)cc1	Tau fil binding 16µM, ALOX15 inhib inconclusive
O=C(NCCN1CCOCC1)NC1(C(F)(F)F)Oc2ccc(Cl)cc2O1 (stereo not drawn)	ALOX15 inhib 3.16µM
Nc1nnc(CCC2CCCCC2)s1	none
Cc1onc(-c2ccccc2Cl)c1C(=O)Nc1ccc2c(c1)OCO2	none (no result: Tau fil binding, Pol III holo inh, TsaE inh, Hsp90 Hop PPI)
CC(C)OC(=O)CSc1nnc(-c2ccc(Cl)cc2Cl)o1	Hsp90 Hop PPI inconclusive
Cc1[nH]n(-c2ccccc2)c(=O)c1-c1ccccc1	ALOX15 inhib 3.98µM
CC(=O)Nc1ccc(C(=O)Nc2ccc3c(c2)OCO3)cc1	Tau fil binding 20µM
C[Si](C)(C)Cl	none
COc1ncc2nc(-c3cc(F)cc(F)c3)c(=O)n(C)c2n1	none
Cc1oc(/N=C/c2cccc3ccccc23)c(C#N)c1C	Tau fil binding 0.794µM, ALOX15 inhib inconclusive
C/C(=C\c1ccccc1)CN1CCN(c2ccccc2)CC1	ALOX15 inhib 15.8µM
CN1CCN(CCCN2c3ccccc3Sc3ccc(Cl)cc32)CC1	Tau fil binding inconclusive, ALOX15 inhib inconclusive
COc1cccc(NC(=O)CNC(C)CCC(C)C)c1 (stereo not drawn)	Tau fil binding 20µM
COc1ccc(-c2coc3cc(O)ccc3c2=O)cc1	Tau fil binding 32µM
O=S(=O)(NCCO)c1cccc2cccnc12	none
Cc1cc(NC(=O)c2cnn3c(C(F)(F)F)cc(-c4ccccc4)nc23)no1	Tau fil binding 3.2µM
CC(=O)c1c(O)c(C)c(O)c2c1OC1=CC(=O)[C@H](C(C)=O)C(=O)[C@]12C	Tau fil binding inconclusive (no result: ALOX15 inhib)
Cn1cnnc1SCNC(=O)C(F)(F)F	none
O=C1OC2(c3ccc(O)cc3Oc3cc(O)ccc32)c2c1c(-c1ccccc1)c(-c1ccccc1)c(-c1ccccc1)c2-c1ccccc1	ALOX15 inhib 1µM, TsaE inh inconclusive, Hsp90 Hop PPI inconclusive
CCSC1=NC(=O)/C(=C2/C=Cc3ccccc3N2CC)S1	Tau fil binding 3.98µM, Hsp90 Hop PPI inconclusive
c1ccsc1	none
Cn1cnnc1SCC(=O)c1ccc2c(c1)CCCC2	none
O=c1c(-c2ccc(F)cc2)nc2cncnc2n1Cc1ccc(F)cc1	Tau fil binding 13µM
Nc1c(S(=O)(=O)O)cc(Nc2ccc(Nc3nc(Cl)nc(Nc4ccc(S(=O)(=O)O)cc4)n3)c(S(=O)(=O)O)c2)c2c1C(=O)c1ccccc1C2=O	Pol III holo inh 40µM, ALOX15 inhib inconclusive, TsaE inh 50µM, Hsp90 Hop PPI inconclusive
Cc1ccc(S(=O)(=O)N[C@H]2COC(=O)C/C=C\[C@@H](C)COC(=O)C/C=C\[C@@H]2C)cc1	none (no result: Tau fil binding, Pol III holo inh, TsaE inh, Hsp90 Hop PPI)
Nc1ncnc2c1ncn2[C@@H]1CCCO1	none
O=C(N1CCN(c2ccccc2)CC1)C12CC3CC(CC(C3)C1)C2	none
O=c1[nH]c2[nH]c(=S)[nH]c(=S)c2[nH]1	ALOX15 inhib inconclusive
O=c1[nH][nH]c(=S)c(=O)[nH]1	none
COC(=O)C1=NOC2(C=C(Br)C(OC)=C(Br)C2=O)C1 (stereo not drawn)	none (no result: Tau fil binding, Pol III holo inh, TsaE inh, Hsp90 Hop PPI)
CC(C)C[C@H](NC(=O)[C@@H](NC(=O)N[C@@H](Cc1ccccc1)C(=O)O)[C@H]1CCN=C(N)N1)C(=O)N[C@H](C=O)Cc1ccccc1	Tau fil binding inconclusive (no result: ALOX15 inhib)
O=c1c2ccccc2nc(-c2ccco2)n1Cc1ccccc1	none
Cc1csc(SCC(=O)c2ccc(S(=O)(=O)N3CCOCC3)cc2)n1	ALOX15 inhib 20µM
CCOC(=O)CNc1ccc2c(c1)OCO2	ALOX15 inhib 2µM
FC(F)C(F)(F)C1=CC(c2ccccc2)=NCCN1	Tau fil binding 13µM
O=c1c(-c2cc(F)cc(F)c2)nc2cncnc2n1Cc1ccccc1	Tau fil binding 32µM
C=CCOCC/C=C1/c2ccccc2C(OC)C1C (stereo not drawn)	none (no result: Tau fil binding, Pol III holo inh, TsaE inh, Hsp90 Hop PPI)

Screening data: PubChem, National Center for Advancing Translational Sciences (NCATS)
